Hits are enriched below; roughly 3.6% of the tested compounds scored in any of these assays.
mHTT CaM bind: disrupts binding of mutant huntingtin to calmodulin; AlphaScreen His-mHTT/GST-CaM binding, luminescence; inhibition, % at 15 µM; 190,000 tested, 3.6% active; AID 1671202;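 further: 0% = both proteins with DMSO and 100% = one protein alone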
Pf apPOL block: Pf-apPOL DNA polymerase inhibition | Recombinant Pf-apPOL, molecular beacon fluorescence, 1.5 h | inhibition, % at 10 µM | 210,000 tested, 0.25% active
* hit, by the source's call. No stated cut-off is given here; in the data, active means inhibition above about 50%; inactive means the rest.

Results for CC(=O)c1cccc(S(=O)(=O)NCc2nc(C)no2)c1 ?
mHTT CaM bind: -15; Pf apPOL block: -1

Results for CC(C)(C)NC(=O)NCCc1c[nH]c2ccccc12 ?
mHTT CaM bind: -4; Pf apPOL block: -5

How did CC(=O)c1cccc(NC(=O)N2CCc3cn(C)c4cccc(c34)C2)c1 do in these assays?
mHTT CaM bind: 19; Pf apPOL block: -4

Results for COc1ccc(OCc2ccccc2)c(C=O)c1 ?
mHTT CaM bind: -29; Pf apPOL block: -35

Results for Fc1ccc(C2=CC(c3ccccc3OC(F)F)n3ncnc3N2)cc1 (stereo not drawn) ?
mHTT CaM bind: 10; Pf apPOL block: -6

What do the screens show for `CC(=O)NCC(=O)N1CCCC2(C1)Nc1ccccc1NC2=NCc1ccccc1` (stereo not drawn)?
mHTT CaM bind: 12; Pf apPOL block: -3

How did COc1ccc(NC(=O)C2CC(=O)N(c3ccccc3)C2)cc1 (stereo not drawn) do in these assays?
mHTT CaM bind: 0; Pf apPOL block: 2

Results for C=CCn1c(=N)c(C(=O)N2CCN(C)CC2)cc2c(=O)n3cccc(C)c3nc21 ?
mHTT CaM bind: 0; Pf apPOL block: -12

Results for Cc1ccc([N+](=O)[O-])cc1N=Cc1cc2c(cc1[N+](=O)[O-])OCO2 ?
mHTT CaM bind: 43; Pf apPOL block: -10

Results for Cc1cccc(C2=NN(C(=O)CN3CCOCC3)C(c3ccc(Cl)cc3)C2)c1 (stereo not drawn) ?
mHTT CaM bind: 79*; Pf apPOL block: -2

Results for Cn1c(=O)c2c(nc3n(Cc4ccco4)c(-c4ccccc4)cn23)n(C)c1=O ?
mHTT CaM bind: 31; Pf apPOL block: -5

Results for CCOc1ccc(NC(=O)CN2C(=O)C(=O)c3ccccc32)cc1 ?
mHTT CaM bind: 8; Pf apPOL block: 1

How did CCOC1=NN(c2ccc([N+](=O)[O-])cc2)C(=O)/C1=C\c1ccccc1C(F)(F)F do in these assays?
mHTT CaM bind: 62*; Pf apPOL block: -3

How did Cc1ccc(-n2c(O)c(C=C3C=CC=N3)c(=O)[nH]c2=O)cc1 do in these assays?
mHTT CaM bind: 12; Pf apPOL block: 0

How did COc1ccc(Cl)cc1NC(=O)C(Cc1ccccc1)N1C(=O)C2C3CCC(C3)C2C1=O (stereo not drawn) do in these assays?
mHTT CaM bind: 32; Pf apPOL block: -1

What do the screens show for `Nc1nc2c(nc(N=Nc3c(O)[nH]c4ccccc34)n2C2OC(CO)C(O)C2O)c(=O)[nH]1` (stereo not drawn)?
mHTT CaM bind: 63*

What do the screens show for `COc1ccc(C(Nc2cc(C)ccn2)c2ccc3ccc(C)nc3c2O)cc1OC` (stereo not drawn)?
mHTT CaM bind: 96*; Pf apPOL block: -55

What do the screens show for `CC1C2NC(=O)N(Cc3ccccc3)C1(C)Oc1ccccc12` (stereo not drawn)?
mHTT CaM bind: 68*; Pf apPOL block: 0

What do the screens show for `CC(C)(C)n1nc2c(c1NC(=O)c1cc([N+](=O)[O-])ccc1Cl)CSC2`?
mHTT CaM bind: 11; Pf apPOL block: -1

Results for CN(C)C(=O)c1cc2c(s1)CCC(C(=O)NCc1cccc(F)c1)C2 (stereo not drawn) ?
mHTT CaM bind: 2; Pf apPOL block: -5

Results for Cc1ccc(C(=O)NCc2ccc(N3CCCCC3)nc2)cc1F ?
mHTT CaM bind: 6; Pf apPOL block: 3

What do the screens show for `CCOc1cccc(C(Nc2cccc(C)n2)c2ccc3ccc(C)nc3c2O)c1` (stereo not drawn)?
mHTT CaM bind: 70*; Pf apPOL block: -58

How did O=C(O)CN1C(=O)/C(=c2/sc3nc4ccccc4n3c2=O)c2cc(Br)ccc21 do in these assays?
mHTT CaM bind: 0; Pf apPOL block: -9

How did O=C(Nc1cccnc1)c1ccc([N+](=O)[O-])o1 do in these assays?
mHTT CaM bind: -4; Pf apPOL block: 6

What do the screens show for `COc1ccc(C2/C=C\CN(S(=O)(=O)c3ccc4ccccc4c3)CC(=O)N2Cc2ccc(F)cc2)cc1` (stereo not drawn)?
mHTT CaM bind: 17; Pf apPOL block: -6

What do the screens show for `COc1cc(C(CCN2CCOCC2)c2c(OC)cc(OC)c3c(-c4ccccc4)cc(=O)oc23)cc(OC)c1OC` (stereo not drawn)?
mHTT CaM bind: 75*; Pf apPOL block: -22

How did COc1ccc(OC)c(/C=C2\N=C(c3ccc(C)c([N+](=O)[O-])c3)OC2=O)c1 do in these assays?
mHTT CaM bind: 2; Pf apPOL block: -5

What do the screens show for `O=S(=O)(c1cc(Cl)ccc1Cl)n1nnc2ccccc21`?
mHTT CaM bind: 57*; Pf apPOL block: 0

What do the screens show for `Cc1ccc(NC(=O)Cn2[nH]c3c(cnc4ccc(Cl)cc43)c2=O)cc1`?
mHTT CaM bind: -7; Pf apPOL block: -2

Results for Cc1cc(C)nc(N=C(NC(=O)C(C)C)Nc2ccc(F)cc2)n1 ?
mHTT CaM bind: 0; Pf apPOL block: 13

What do the screens show for `c1ccc(CCn2c(-c3ccccc3)csc2=Nc2ccccc2)cc1`?
mHTT CaM bind: 1

How did COc1ccccc1C1=NN(C(=O)CN2CCCCC2C)C(c2ccc(C)cc2)C1 (stereo not drawn) do in these assays?
mHTT CaM bind: 72*; Pf apPOL block: -4

What do the screens show for `CCc1nnc(NC(=O)CSc2nnc(-c3ccco3)c(-c3ccco3)n2)s1`?
mHTT CaM bind: 65*; Pf apPOL block: 5

Screening results as filed in PubChem.
